These results are taken from PubChem BioAssay (Tox21).

Records with an inconclusive call do not appear. Calls of active or inactive are those of the source. Unless noted, calls come from the whole dose curve; as a rule, active = well fitted curve in the direction sought with a large enough effect in the repeat runs; inconclusive = weak or mixed curves; inactive = no such curve, though single readings can be large; an effect the other way counts as inactive or inconclusive.
% is set by controls: 0 for no effect and ±100 for the full control effect.

System in the first assay: not listed separately
Put plainly: qHTS assay to identify small molecule antagonists of the estrogen receptor alpha (ER-alpha) signaling pathway using the BG1 cell line (AID 743080; calls by dose curve;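 note: BG1 cells stimulated with 17beta-estradiol alongside compound; nearly all actives have a fitted effect of over 25% in size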). As to conditions: BG1Luc4E2 ERE-luciferase antagonist mode, luminescence; series mostly up to 70.3 µM; activity change, negative = inhibition: at the top concentration. The gist of the method: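 BG1-Luc-4E2 cells (endogenous full-length ER-alpha, 4xERE luciferase) hormone-starved 5 days in charcoal-stripped FBS, plated 4,000/well for 24 h, then compound plus 17beta-estradiol for 21.5 h at 37 C; ONE-Glo luminescence read.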
On to `O=C(O)c1ccccc1S`, for which the “activity change, negative = inhibition” value was 5.51% (inactive).

Turning to `c1ccc2cnncc2c1`, the “activity change, negative = inhibition” value is 4.21% (inactive).

Take `CCCCC1CCCCC(=O)O1` (configuration not stated): the “activity change, negative = inhibition” value is -2.08% (inactive).

As for `O=S(=O)(O)c1ccccc1O`, the “activity change, negative = inhibition” value is -2.41% (inactive).

Take `CCc1cc(S(=O)(=O)O)c2cc(C(C)C)cccc1-2`: the “activity change, negative = inhibition” value was 6.89% (inactive).

For the molecule `C=C(C)[C@@H]1CCC2=CC(=O)C[C@@H](C)[C@]2(C)C1`, the “activity change, negative = inhibition” value is -4.05% (inactive).

Regarding `C=C(C)[C@H]1CC=C(C)CC1`, the “activity change, negative = inhibition” value was -7.45% (inactive).

As to `CC1=CC(C)C(C=O)C(C)C1` (configuration not stated), the “activity change, negative = inhibition” value is 0.718% (inactive).

For `COC(=O)[C@H]1[C@H]2C[C@@H]3c4[nH]c5cc(OC)ccc5c4CCN3C[C@H]2C[C@@H](OC(=O)COc2ccc(OC)cc2)[C@@H]1OC`, the “activity change, negative = inhibition” value is -9.16% (inactive).

For `CN1[C@@H]2CC[C@H]1CC(NC(=O)n1c(=O)[nH]c3ccccc31)C2` (some centres not stated), the “activity change, negative = inhibition” value was 11.3% (inactive).

Take `CCC(=O)/C=C/c1ccc(OC)cc1`: the “activity change, negative = inhibition” value was 19.7% (inactive).

Turning to `CCN1CCCC(OC(=O)C(c2ccccc2)c2ccccc2)C1` (configuration not stated), the “activity change, negative = inhibition” value is 0% [at 32.5 µM] (inactive).

With `CCCCOCC(C)OCC(C)O` (configuration not stated), the “activity change, negative = inhibition” value is 0.11% [at 95 µM] (inactive).

Consider `Cc1nccn1CC1CCc2c(c3ccccc3n2C)C1=O` (configuration not stated), for which the Potency result was “inactive”.

Consider `CCC(=O)Nc1cccc(N)c1`, for which the “activity change, negative = inhibition” value was -6.88% (inactive).

System in the next assay: not listed separately
Put plainly: qHTS assay to identify small molecule antagonists of the estrogen receptor alpha (ER-alpha) signaling pathway using the BG1 cell line - cell viability counter screen (AID 743081).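 Note: compound given together with 17beta-estradiol as the ER stimulus; nearly all actives have a fitted effect of over 45% in size.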 As to conditions: BG1Luc4E2 viability, CellTiter-Fluor, 22 h; series mostly up to 70.3 µM; activity change, negative = cytotoxicity: at the top concentration. (In qHTS, concentration-response curves come from the screen itself.)
With `O=C(O)/C=C/c1ccc(Cn2ccnc2)cc1`, the “activity change, negative = cytotoxicity” value is -0.714% [at 32.5 µM] (inactive).

Consider `c1ccc2cnncc2c1`, for which the “activity change, negative = cytotoxicity” value was 12% (inactive).

As to `CCCCC1CCCCC(=O)O1` (configuration not stated), the “activity change, negative = cytotoxicity” value is -5.03% (inactive).

As to `CCCCCCCCCCCCCCCCCCOCC(O)CO` (configuration not stated), the “activity change, negative = cytotoxicity” value is -2.47% (inactive).

As to `O=S(=O)(O)c1ccccc1O`, the “activity change, negative = cytotoxicity” value was 5.1% (inactive).

Regarding `CCc1cc(S(=O)(=O)O)c2cc(C(C)C)cccc1-2`, the “activity change, negative = cytotoxicity” value was -21.4% (inactive).

For the molecule `C=C(C)[C@@H]1CCC2=CC(=O)C[C@@H](C)[C@]2(C)C1`, the “activity change, negative = cytotoxicity” value is -4.01% (inactive).

With `C=C(C)[C@H]1CC=C(C)CC1`, the “activity change, negative = cytotoxicity” value is -1.14% (inactive).

In the case of `c1ccc(SCCSc2ccccc2)cc1`, the “activity change, negative = cytotoxicity” value was -3.33% (inactive).

Turning to `COC(C(=O)O)c1ccccc1` (configuration not stated), the “activity change, negative = cytotoxicity” value was 6.31% (inactive).

For `CC1=CC(C)C(C=O)C(C)C1` (configuration not stated), the “activity change, negative = cytotoxicity” value was -2.17% (inactive).

Take `c1cc(CN2CCCCC2)cc(OCCCNc2nc3ccccc3s2)c1`: the “activity change, negative = cytotoxicity” value is -10.4% (inactive).

Take `COC(=O)[C@H]1[C@H]2C[C@@H]3c4[nH]c5cc(OC)ccc5c4CCN3C[C@H]2C[C@@H](OC(=O)COc2ccc(OC)cc2)[C@@H]1OC`: the “activity change, negative = cytotoxicity” value was -12.6% (inactive).

`CN1[C@@H]2CC[C@H]1CC(NC(=O)n1c(=O)[nH]c3ccccc31)C2` (some centres not stated): the “activity change, negative = cytotoxicity” value is -2.14% (inactive).

With `COc1ccc(N=[N+]([O-])c2ccc(OC)cc2)cc1`, the “activity change, negative = cytotoxicity” value is -15% (inactive).

On to `Oc1ccc2c(c1)OC[C@@H](N1CCC(O)(c3ccc(F)cc3)CC1)[C@H]2O`, for which the “activity change, negative = cytotoxicity” value was -0.652% (inactive).

As to `CCCCCCCCCCCCI`, the “activity change, negative = cytotoxicity” value is -11.4% [at 95 µM] (inactive).

Regarding `C=C(C)C(=O)NCCCN(C)C`, the “activity change, negative = cytotoxicity” value was -6.49% (inactive).

For the molecule `CCCCCCCCCCCCCCC`, the “activity change, negative = cytotoxicity” value is -1.92% (inactive).

Turning to `CCC(=O)/C=C/c1ccc(OC)cc1`, the “activity change, negative = cytotoxicity” value is -11.2% (inactive).

Turning to `OC1OC[C@@H](O)[C@H](O)[C@H]1O` (some centres not stated), the “activity change, negative = cytotoxicity” value is 5.22% (inactive).

In the case of `Cn1cnc2c(=O)[nH]c(N)nc21`, the “activity change, negative = cytotoxicity” value was -0.673% (inactive).

Take `CCCCOCC(C)OCC(C)O` (configuration not stated): the “activity change, negative = cytotoxicity” value is 0.777% [at 95 µM] (inactive).

For the molecule `CC(C)c1ccc2oc3nc(N)c(C(=O)O)cc3c(=O)c2c1`, the “activity change, negative = cytotoxicity” value was -6.72% (inactive).

For the molecule `Cc1ccccc1Br`, the “activity change, negative = cytotoxicity” value was 0.938% (inactive).

With `CC(O)CN(CCCN(C)C)CCCN(C)C` (configuration not stated), the “activity change, negative = cytotoxicity” value was 6.39% (inactive).

For the molecule `CCCCC=O`, the “activity change, negative = cytotoxicity” value was 20.2% (inactive).

In the case of `Cc1nccn1CC1CCc2c(c3ccccc3n2C)C1=O` (configuration not stated), the “activity change, negative = cytotoxicity” value was 22.3% (inactive).

For the molecule `N#CCN(CC#N)CCN(CC#N)CC#N`, the “activity change, negative = cytotoxicity” value was 18.6% (inactive).

With `CN(C)N=Nc1ccccc1`, the “activity change, negative = cytotoxicity” value is 10.9% (inactive).

On to `CCC(=O)Nc1cccc(N)c1`, for which the “activity change, negative = cytotoxicity” value was 7.59% (inactive).

Consider `Cc1nc(-c2ccc(OCC(C)C)c(C#N)c2)sc1C(=O)O`, for which the “activity change, negative = cytotoxicity” value is 20.3% (inactive).

Take `Cc1ccc(N)cc1[N+](=O)[O-]`: the “activity change, negative = cytotoxicity” value is -5.71% [at 95 µM] (inactive).

The target in the next assay is Aromatase (Homo sapiens) (UniProt P11511). Description: qHTS assay to identify aromatase inhibitors (AID 743083). Note: nearly all actives have a fitted effect of over 55% in size. Note: potency is the fitted concentration of half-maximal effect. The settings on record: MCF-7 aro ERE, testosterone-driven ERE luciferase, 24 h; series mostly up to 70.3 µM; activity, negative = inhibition: at the top concentration.
Sequence of Aromatase (Homo sapiens) (P11511 whole entry, looked up): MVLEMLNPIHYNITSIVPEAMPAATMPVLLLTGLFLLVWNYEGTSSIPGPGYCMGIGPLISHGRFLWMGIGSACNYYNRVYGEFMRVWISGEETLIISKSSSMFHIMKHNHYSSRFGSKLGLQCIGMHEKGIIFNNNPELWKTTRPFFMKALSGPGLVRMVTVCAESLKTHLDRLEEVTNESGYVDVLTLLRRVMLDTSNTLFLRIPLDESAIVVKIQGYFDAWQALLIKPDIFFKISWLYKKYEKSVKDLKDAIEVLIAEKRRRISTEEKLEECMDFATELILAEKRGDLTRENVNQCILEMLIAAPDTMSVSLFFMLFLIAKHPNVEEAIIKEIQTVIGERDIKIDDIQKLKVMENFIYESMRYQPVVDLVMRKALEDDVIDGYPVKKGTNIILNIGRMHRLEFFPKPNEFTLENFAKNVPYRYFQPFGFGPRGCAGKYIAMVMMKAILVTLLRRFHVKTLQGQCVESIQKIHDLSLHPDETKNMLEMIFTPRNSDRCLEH
With `O=C(O)/C=C/c1ccc(Cn2ccnc2)cc1`, the “activity, negative = inhibition” value is -0.429% [at 32.5 µM] (inactive).

As for `O=C(O)c1ccccc1S`, the “activity, negative = inhibition” value is -0.211% (inactive).

Regarding `c1ccc2cnncc2c1`, the “activity, negative = inhibition” value is 12.6% (inactive).

On to `CCCCC1CCCCC(=O)O1` (configuration not stated), for which the “activity, negative = inhibition” value was 14.7% (inactive).

As for `CCCCCCCCCCCCCCCCCCOCC(O)CO` (configuration not stated), the “activity, negative = inhibition” value is 112% (inactive).

On to `O=S(=O)(O)c1ccccc1O`, for which the “activity, negative = inhibition” value is -1.21% (inactive).

Turning to `CCc1cc(S(=O)(=O)O)c2cc(C(C)C)cccc1-2`, the “activity, negative = inhibition” value is 4.22% (inactive).

With `C=C(C)[C@H]1CC=C(C)CC1`, the “activity, negative = inhibition” value is -2.83% (inactive).

Turning to `c1ccc(SCCSc2ccccc2)cc1`, the “activity, negative = inhibition” value is 133% (inactive).

For `COC(C(=O)O)c1ccccc1` (configuration not stated), the “activity, negative = inhibition” value is 1.03% (inactive).

`CC1=CC(C)C(C=O)C(C)C1` (configuration not stated): the “activity, negative = inhibition” value is 10.7% (inactive).

For `COC(=O)[C@H]1[C@H]2C[C@@H]3c4[nH]c5cc(OC)ccc5c4CCN3C[C@H]2C[C@@H](OC(=O)COc2ccc(OC)cc2)[C@@H]1OC`, the “activity, negative = inhibition” value was 0.254% (inactive).

For `CN1[C@@H]2CC[C@H]1CC(NC(=O)n1c(=O)[nH]c3ccccc31)C2` (some centres not stated), the “activity, negative = inhibition” value was -16.9% (inactive).

Turning to `COc1ccc(N=[N+]([O-])c2ccc(OC)cc2)cc1`, the “activity, negative = inhibition” value is -1.13% (inactive).

Consider `NC(CS)C(=O)O` (configuration not stated), for which the “activity, negative = inhibition” value is 6.56% (inactive).

Consider `Oc1ccc2c(c1)OC[C@@H](N1CCC(O)(c3ccc(F)cc3)CC1)[C@H]2O`, for which the “activity, negative = inhibition” value is 34.2% (inactive).

As for `C=C(C)C(=O)NCCCN(C)C`, the “activity, negative = inhibition” value is 8.97% (inactive).

Consider `CCC(=O)/C=C/c1ccc(OC)cc1`, for which the “activity, negative = inhibition” value was 22.1% (inactive).

Turning to `OC1OC[C@@H](O)[C@H](O)[C@H]1O` (some centres not stated), the “activity, negative = inhibition” value was -8.62% (inactive).

For `CN(C)C(=O)C(CCN1CCC(O)(c2ccc(Cl)cc2)CC1)(c1ccccc1)c1ccccc1`, the Potency is 26.6 µM (active).

As for `CCN1CCCC(OC(=O)C(c2ccccc2)c2ccccc2)C1` (configuration not stated), the “activity, negative = inhibition” value was -8.44% [at 32.5 µM] (inactive).

For `Cn1cnc2c(=O)[nH]c(N)nc21`, the “activity, negative = inhibition” value is 3.58% (inactive).

Consider `CCCCOCC(C)OCC(C)O` (configuration not stated), for which the “activity, negative = inhibition” value is -0.629% [at 95 µM] (inactive).

Take `CC(C)c1ccc2oc3nc(N)c(C(=O)O)cc3c(=O)c2c1`: the “activity, negative = inhibition” value was 87.4% (inactive).

Consider `Cc1ccccc1Br`, for which the “activity, negative = inhibition” value is -2.09% (inactive).

For `COC(=O)C1=C(C)NC(C)=C(C(=O)OCC(C)=O)C1c1ccccc1[N+](=O)[O-]` (configuration not stated), the Potency is 26.6 µM (active).

On to `Cc1nccn1CC1CCc2c(c3ccccc3n2C)C1=O` (configuration not stated), for which the Potency result was “inactive”.

As to `CCC(=O)Nc1cccc(N)c1`, the “activity, negative = inhibition” value is 6.68% (inactive).

Regarding `Cc1nc(-c2ccc(OCC(C)C)c(C#N)c2)sc1C(=O)O`, the “activity, negative = inhibition” value was 19.1% (inactive).
